# Reference: the supplement of paper PMC11219838
# Values without a mark were called inactive.
# Tested on: Caenorhabditis elegans L1 (N2)
# Assay: survival and reproduction score of C. elegans L1 (0: 0-10 living worms, 1: 11-20, 2: 21-50, 3: >50, 4: overgrown) (score 0-4); higher = more worms, less nematicidal, active = 1 or less; extreme values may be limits of the assay
# Conditions: 60 µM; 6 days; temperature: 20 °C
# Method: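 DODA library (846 commercial 1,3,4- and 1,2,4-oxadiazole compounds plus commercial nematicide controls) screened at a single dose of 60 µM (0.6% DMSO) in 96-well plates, two biological replicates. Read-outs: C. elegans N2 L1 survival/reproduction score at day 6, 20 °C (0: 0-10 worms, 1: 11-20, 2: 21-50, 3: >50, 4: overgrown/starved). C. elegans daf-2 dauer, D. dipsaci and M. hapla J2 mobility at day 5, 20 °C, and P. penetrans mobility at day 5, 20 °C, each relative to DMSO controls. M. hapla egg hatching at day 12, 25 °C, relative to the mean of 8 DMSO wells on the same plate.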
row,Compound,survival and reproduction score
1,O=C(CSc1nnc(-c2ccc(Br)cc2)o1)Nc1nccs1,4
2,c1ccc(COc2cccc(-c3nc(-c4cccnc4)no3)c2)cc1,2.5
3,COc1cccc(-c2noc(COc3ccc(C(C)C)cc3)n2)c1,4
4,Cc1ccc(-c2nnc(SCc3c(C)cc(C)cc3C)o2)cc1,4
5,c1cc(-c2noc(C34CC5CC(CC(C5)C3)C4)n2)ccn1,4
6,COc1nc(C)ccc1-c1noc(-c2ccccc2C)n1,4
7,FC(F)(F)c1cccc(-c2noc(-c3ccc4c(c3)OCO4)n2)c1,4
8,CCCc1ccc(-c2nc(-c3cccnc3)no2)cc1,0 (active)
9,CCc1ccc(NC(=O)CSc2nnc(-c3ccc(Cl)cc3Cl)o2)cc1,4
10,N#Cc1ccc(CSc2nnc(-c3ccccc3)o2)cc1,4
11,Cc1ccc(-c2nc(-c3ccccc3Cl)no2)c(Cl)c1,4
12,Clc1ccc(CSc2nnc(-c3ccccc3)o2)cc1Cl,4
13,O=C(CSc1nnc(-c2ccccc2)o1)Nc1ccc2ccccc2c1,4
14,Cc1cccc(C)c1NC(=O)CSc1nnc(-c2ccncc2)o1,4
15,CCN(CC)C(=O)CSc1nnc(-c2ccc(Br)cc2)o1,4
16,CCOc1nc(-c2ccccc2)ccc1-c1noc(CC)n1,4
17,CCCCC(=O)Nc1ccccc1-c1nc(-c2ccccn2)no1,4
18,CCCCc1nc(-c2ccc(-c3ccc(C)cc3)nc2OC)no1,4
19,Cc1ccc(-c2nc(-c3ccc(F)cc3)no2)cc1,0 (active)
20,Cc1ccc(-c2nc(-c3ccccn3)no2)cc1C,3.5

row,Compound,survival and reproduction score
1,CC(C)C(=O)Nc1ccccc1-c1nc(-c2ccccc2)no1,4
2,CCCCC(=O)Nc1ccccc1-c1nc(-c2cccnc2)no1,4
3,CCOc1nc(-c2ccccc2)ccc1-c1noc(-c2ccccc2F)n1,4
4,COc1ccc(-c2noc(-c3ccc(Cl)cc3Cl)n2)cc1,4
5,CC(C)Oc1ccc(-c2nc(-c3cccnc3)no2)cc1,0 (active)
6,Brc1ccc(-c2nc(-c3ccc4c(c3)OCO4)no2)cc1,4
7,CC(Sc1nnc(-c2ccco2)o1)C(=O)NC(c1ccccc1)c1ccccc1 (stereo not given),4
8,COc1ccc(-c2noc(-c3cc(C)ccc3C)n2)cc1,4
9,Cc1cccc(-c2noc(COc3ccc(Cl)cc3)n2)c1,4
10,Cc1cc(C)nc(SCc2nc(-c3ccccc3)no2)n1,4
11,Cc1cccc(-c2noc(-c3ccc(Cl)cc3)n2)c1,4
12,Clc1ccc(-c2noc(-c3ccccc3Cl)n2)cc1,3
13,Brc1ccc(-c2noc(-c3cccs3)n2)cc1,0 (active)
14,COC(=O)c1ccc(CSc2nnc(-c3cccnc3)o2)cc1,4
15,COc1ccc(C(=O)CSc2nnc(-c3ccccc3)o2)cc1,4
16,Cc1ccc(NC(=O)CSc2nnc(-c3ccccc3)o2)cc1F,4
17,CCNC(=O)c1ccccc1-c1nc(-c2ccc(F)cc2)no1,2
18,Cc1ccccc1OCc1nc(-c2ccc(Cl)cc2)no1,4
19,Cc1ccc(OCc2nc(-c3ccccc3)no2)c(Br)c1,4
20,O=C(Nc1ccc(-c2noc(-c3ccc(F)cc3)n2)cc1)c1ccc(Br)o1,1 (active)
